Experimental data: PubChem BioAssay (EPA / NIEHS)
“And” between values parts separate entries of the source, which are not always exact repeats. Identical values can stand only once. Results filed as inconclusive are left out. The source made the active and inactive calls. How the source made its calls: active means hit-call score of the fitted dose curve at least 0.9, where 1 is the maximum; inconclusive means response in the unintended direction; inactive means score below 0.9.

Assays:
[1] = ATG_M_06_XSP2: Attagene TRANS-FACTORIAL Multi-Species (XSP2) HepG2 Assay for M06 Transcription Factor (Internal Marker) (AID 2283811);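 further: internal background marker reporter mRNA measured by RT-PCR and capillary electrophoresis; hits are increases in signal above the DMSO baseline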
Summary of the method: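 Readout: fluorescent reporter-mRNA peaks by capillary electrophoresis after RT-PCR and HpaI digest, scored upward relative to DMSO. Transfected HepG2, 24 h chemical exposure, with 3 nM 6-alpha-fluorotestosterone and 1.5 nM norgestrel added.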

[2] = test system: turtle Estrogen Receptor (ERa), gene 101933533; assay: ATG_trERa_XSP2: Attagene TRANS-FACTORIAL Multi-Species (XSP2) HepG2 Assay for turtle Estrogen Receptor (ERa) (AID 2283812);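 further: actives raise reporter signal above DMSO so AC50 reflects agonist activity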
Summary of the method: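 Readout is reporter mRNA quantified by RT-PCR with capillary electrophoresis after 24 h compound exposure, increase relative to DMSO. Uses transiently transfected human HepG2 liver cells carrying a chimeric turtle ERa-Gal4 receptor driving GAL4-UAS reporters.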

[3] = biological target: Estrogen receptor beta (Homo sapiens) (UniProt Q92731); assay: ATG_hERb_XSP2: Attagene TRANS-FACTORIAL Multi-Species (XSP2) HepG2 Assay for human Estrogen Receptor (ERb) (AID 2283813);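 further: actives raise reporter mRNA above DMSO so AC50 reflects agonist induction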
Summary of the method: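 Transient TRANS reporter system in HepG2: after 24 h of chemical, RNA is reverse-transcribed, reporter cDNA amplified, FAM-labelled and sized by capillary electrophoresis. Induction of the human ERb-Gal4 reporter is measured relative to DMSO.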

[4] = biological target: GAL4 Transcription Factor (Internal Marker), GAL4 (gene 855828) (UniProt P04386); assay: ATG_GAL4_XSP2: Attagene TRANS-FACTORIAL Multi-Species (XSP2) HepG2 Assay for GAL4 Transcription Factor (Internal Marker) (AID 2283814);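 further: GAL4 reporter mRNA background control in MRTU transfected cells not a receptor target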
Summary of the method: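 Background-control readout: gain-of-signal fitted against DMSO. After 24 h exposure of transfected HepG2 (MRTU, GAL4-UAS reporters; 3 nM 6-alpha-fluorotestosterone, 1.5 nM norgestrel present), transcripts quantified by RT-PCR and capillary electrophoresis fluorescence.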

[5] = biological target: human Thyroid hormone Receptor alpha (TRa), THRA (gene 7067) (UniProt P10827); assay: ATG_hTRa_XSP1: Attagene TRANS-FACTORIAL Multi-Species (XSP1) HepG2 Assay for human Thyroid hormone Receptor alpha (TRa) (AID 2283805)
Summary of the method: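 Reporter transcripts from the human TRa-Gal4 TRANS unit quantified by RT-PCR, fluorescent labeling and capillary electrophoresis after 24 hours of chemical exposure in transfected HepG2 cells; medium contains 3 nM 6-alpha-fluorotestosterone. Positive direction fit against DMSO.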

[6] = biological target: zebrafish Thyroid Hormone Receptor alpha (TRa), thraa (gene 30670) (UniProt Q98867); assay: ATG_zfTRa_XSP1: Attagene TRANS-FACTORIAL Multi-Species (XSP1) HepG2 Assay for zebrafish Thyroid Hormone Receptor alpha (TRa) (AID 2283807)
Summary of the method: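 Reporter transcripts driven by a chimeric zebrafish TRa–Gal4 protein were measured by RT-PCR with fluorescent labelling and capillary electrophoresis. These came from transiently transfected HepG2 cells after 24 h chemical exposure, with 3 nM 6-alpha-fluorotestosterone added; baseline was DMSO.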

[7] = biological target: human Thyroid hormone Receptor beta (TRb), THRB (gene 7068) (UniProt P10828); assay: ATG_hTRb_XSP1: Attagene TRANS-FACTORIAL Multi-Species (XSP1) HepG2 Assay for human Thyroid hormone Receptor beta (TRb) (AID 2283808)
Summary of the method: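 Readout is reporter mRNA induction measured by RT-PCR, fluorescent labelling and capillary electrophoresis, fitted upward relative to DMSO. Transiently transfected human HepG2 cells expressing NR-Gal4 chimeras were dosed for 24 h, medium containing 3 nM 6-alpha-fluorotestosterone.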

[8] = biological target: zebrafish Thyroid Hormone Receptor beta (TRb), thrb (gene 30607) (UniProt Q9PVE4); assay: ATG_zfTRb_XSP1: Attagene TRANS-FACTORIAL Multi-Species (XSP1) HepG2 Assay for zebrafish Thyroid Hormone Receptor beta (TRb) (AID 2283809)
Procedure: (§1) ATG_XSP1_multi-species_TRANS is a cell-based, multiplexed assay created by modifying the existing Attagene TRANS-FACTORIAL system to include a panel of nuclear receptors from some or all the following species: human (Homo sapiens), mouse (Mus musculus), frog (Xenopus laevis), zebrafish (Danio rerio), chicken (Gallus gallus), and turtle (Chrysemys picta). The ECOTOX-FACTORIAL format uses HepG2, a human liver cell line, with measurements taken at 24 hours after chemical dosing in a 24-well plate. Xsp1 included 3 nM 6-alpha-fluorotestosterone to partially stimulate the androgen receptor.ATG_zfTRb_XSP1 is one of 29 assay components measured or calculated from the ATG_XSP1_multi-species_TRANS assay. It is designed to make measurements of mRNA induction, a form of inducible reporter, as detected with fluorescence intensity signals by Reverse transcription polymerase chain reaction (RT-PCR) and Capillary electrophoresis technology.The assay endpoint ATG_zfTRb_XSP1 was analyzed in the positive analysis fitting direction relative to DMSO as the negative control and baseline of activity. Using a type of inducible reporter, measures of mRNA for gain-of-signal activity can be used to understand the reporter gene at the transcription factor-level as they relate to the gene TR. Furthermore, this assay endpoint can be referred to as a primary readout, because this assay has produced multiple assay endpoints where this one serves a reporter gene function. To generalize the intended target to other relatable targets, this assay endpoint is annotated to the nuclear receptor intended target family, where the subfamily is non-steroidal.
Human liver HepG2 cells are transiently transfected with multiple reporter transcription units (MRTUs) in 6-well plates using FuGene 6 reagent (Roche; 3 ml FuGene/1 mg DNA). The MRTU constructs are regulated by a cis-regulating element (promoter). […] A major difference between the CIS and TRANS system is that in CIS activities of endogenous TFs are measured, whereas the TRANS assay evaluates changes in activities of exogenous, chimeric NR-Gal4 proteins. […] At the end of 24 hour incubation, total RNA was isolated using TriZol reagent (Invitrogen). The isolated RNA is then reverse-transcribed using oligo(dT) primer and Mo-MLV reverse transcriptase (Invitrogen) with DNAse I (Ambion) treatment for 30 min. The one-tenth of the produced cDNA was amplified by PCR using Taq DNA polymerase (Invitrogen) and two reporter sequence-specific primers. The PCR products were fluorescently labeled by primer extension with 6-arboxyfluorescein (6-FAM) 5'-labeled reporter sequence-specific primer (2 min at 95 C, 20 s at 68 C and 10 min at 72 C) and these products were digested with 5U of HpaI (New England Biolabs) for 2h at 37 C. The fragments were purified using Qiaquick PCR columns (Qiagen), analyzed on an ABI 3130xL genetic analyzer (Applied Biosystems) with peak positions identified by using a set of X-rhodamine (ROX)-labeled MapMarker1000 molecular weight standards (BioVentures). The raw capillary electrophoresis data was processed using Attagraph software (Attagene).

[9] = ATG_XTT_Cytotoxicity_XSP1: Cytotoxicity Assessment in the Attagene TRANS-FACTORIAL Multi-Species (XSP1) HepG2 Assay (AID 2283810)
Summary of the method: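 XTT viability readout taken at 24 hours post-dosing in HepG2 liver cells co-treated with 3 nM 6-alpha-fluorotestosterone. Signal loss relative to DMSO controls reflects cytotoxicity.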

[10] = test system: turtle Thyroid Hormone Receptor, alpha (TRa), gene 101949057; assay: ATG_trTRa_XSP1: Attagene TRANS-FACTORIAL Multi-Species (XSP1) HepG2 Assay for turtle Thyroid Hormone Receptor, alpha (TRa) (AID 2283806)
Procedure: as §1, with “receptor.ATG_trTRa_XSP1” for “receptor.ATG_zfTRb_XSP1”, “ATG_trTRa_XSP1” for “ATG_zfTRb_XSP1”, “To generalize the intended target to other relatable targets, this assay endpoint is annotated to the nuclear receptor intended target family, where the subfamily is non-steroidal.” left out
Human liver HepG2 cells are transiently transfected with multiple reporter transcription units (MRTUs) in 6-well plates using FuGene 6 reagent (Roche; 3 ml FuGene/1 mg DNA). […] A major difference between the CIS and TRANS system is that in CIS activities of endogenous TFs are measured, whereas the TRANS assay evaluates changes in activities of exogenous, chimeric NR-Gal4 proteins. […] The fragments were purified using Qiaquick PCR columns (Qiagen), analyzed on an ABI 3130xL genetic analyzer (Applied Biosystems) with peak positions identified by using a set of X-rhodamine (ROX)-labeled MapMarker1000 molecular weight standards (BioVentures). […]

Measured: AC50

Sequence of zebrafish Thyroid Hormone Receptor beta (TRb), thrb (gene 30607) (Q9PVE4 whole entry, looked up): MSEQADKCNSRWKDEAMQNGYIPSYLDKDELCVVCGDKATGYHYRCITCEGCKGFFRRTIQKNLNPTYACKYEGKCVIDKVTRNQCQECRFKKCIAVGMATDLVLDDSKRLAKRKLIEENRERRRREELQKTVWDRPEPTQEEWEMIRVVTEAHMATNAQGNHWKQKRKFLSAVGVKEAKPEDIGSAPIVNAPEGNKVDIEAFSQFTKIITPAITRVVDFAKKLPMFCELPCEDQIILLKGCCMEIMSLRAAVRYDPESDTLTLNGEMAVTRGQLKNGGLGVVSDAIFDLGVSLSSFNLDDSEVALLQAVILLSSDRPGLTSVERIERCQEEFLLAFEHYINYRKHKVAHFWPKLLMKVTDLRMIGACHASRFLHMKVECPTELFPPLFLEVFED
Sequence of Estrogen receptor beta (Homo sapiens) (Q92731 whole entry, looked up, the tested form may be a part): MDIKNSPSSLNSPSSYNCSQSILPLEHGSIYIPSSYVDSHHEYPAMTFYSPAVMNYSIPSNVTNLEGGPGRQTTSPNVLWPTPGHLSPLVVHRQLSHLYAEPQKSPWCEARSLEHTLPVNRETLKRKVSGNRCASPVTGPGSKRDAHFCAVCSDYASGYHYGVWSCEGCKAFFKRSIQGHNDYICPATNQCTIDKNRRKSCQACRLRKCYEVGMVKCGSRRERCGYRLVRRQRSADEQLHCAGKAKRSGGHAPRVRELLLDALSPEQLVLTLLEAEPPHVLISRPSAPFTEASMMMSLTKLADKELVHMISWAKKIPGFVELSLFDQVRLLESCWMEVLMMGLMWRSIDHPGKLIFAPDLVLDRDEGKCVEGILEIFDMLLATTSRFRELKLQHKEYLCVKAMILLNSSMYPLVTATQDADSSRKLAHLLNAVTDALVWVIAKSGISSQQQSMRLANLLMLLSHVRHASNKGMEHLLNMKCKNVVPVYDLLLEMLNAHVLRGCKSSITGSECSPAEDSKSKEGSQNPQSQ
Sequence of zebrafish Thyroid Hormone Receptor alpha (TRa), thraa (gene 30670) (Q98867 whole entry, looked up, the tested form may be a part): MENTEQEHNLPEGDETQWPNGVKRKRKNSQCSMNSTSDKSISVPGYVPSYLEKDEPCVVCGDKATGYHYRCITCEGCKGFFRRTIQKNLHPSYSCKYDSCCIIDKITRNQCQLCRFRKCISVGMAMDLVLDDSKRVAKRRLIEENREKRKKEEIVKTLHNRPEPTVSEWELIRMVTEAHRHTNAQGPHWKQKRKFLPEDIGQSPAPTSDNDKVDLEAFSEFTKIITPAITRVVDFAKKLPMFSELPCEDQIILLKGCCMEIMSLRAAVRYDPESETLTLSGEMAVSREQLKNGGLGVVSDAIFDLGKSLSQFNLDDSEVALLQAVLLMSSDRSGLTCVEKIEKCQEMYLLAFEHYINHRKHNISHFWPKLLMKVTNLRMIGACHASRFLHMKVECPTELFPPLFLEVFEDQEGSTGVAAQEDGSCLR
Sequence of GAL4 Transcription Factor (Internal Marker), GAL4 (gene 855828) (P04386 whole entry, looked up, the tested form may be a part): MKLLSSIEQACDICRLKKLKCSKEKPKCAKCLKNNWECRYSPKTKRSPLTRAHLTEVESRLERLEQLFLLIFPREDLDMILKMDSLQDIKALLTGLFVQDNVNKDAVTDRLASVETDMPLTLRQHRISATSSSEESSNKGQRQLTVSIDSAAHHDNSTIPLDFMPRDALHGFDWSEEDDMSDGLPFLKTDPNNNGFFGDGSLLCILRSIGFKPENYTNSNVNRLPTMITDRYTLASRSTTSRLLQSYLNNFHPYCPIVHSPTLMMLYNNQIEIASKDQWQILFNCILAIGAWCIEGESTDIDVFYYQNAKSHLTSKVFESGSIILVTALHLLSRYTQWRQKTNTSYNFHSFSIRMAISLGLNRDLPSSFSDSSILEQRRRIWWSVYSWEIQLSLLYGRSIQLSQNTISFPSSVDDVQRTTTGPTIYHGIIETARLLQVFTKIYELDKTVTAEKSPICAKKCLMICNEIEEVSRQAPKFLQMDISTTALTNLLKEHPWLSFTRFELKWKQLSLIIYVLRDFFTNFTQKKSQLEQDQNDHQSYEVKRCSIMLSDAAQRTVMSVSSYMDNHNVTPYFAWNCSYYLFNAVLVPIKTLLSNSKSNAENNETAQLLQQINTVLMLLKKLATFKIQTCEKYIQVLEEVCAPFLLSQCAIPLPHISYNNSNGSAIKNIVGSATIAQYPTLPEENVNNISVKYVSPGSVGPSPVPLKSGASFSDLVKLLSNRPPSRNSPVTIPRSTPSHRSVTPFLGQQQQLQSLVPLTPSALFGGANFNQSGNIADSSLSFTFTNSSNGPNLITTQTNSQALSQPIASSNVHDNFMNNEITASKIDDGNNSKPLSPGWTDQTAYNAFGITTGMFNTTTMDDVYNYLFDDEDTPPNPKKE
Sequence of human Thyroid hormone Receptor beta (TRb), THRB (gene 7068) (P10828 whole entry, looked up, the tested form may be a part): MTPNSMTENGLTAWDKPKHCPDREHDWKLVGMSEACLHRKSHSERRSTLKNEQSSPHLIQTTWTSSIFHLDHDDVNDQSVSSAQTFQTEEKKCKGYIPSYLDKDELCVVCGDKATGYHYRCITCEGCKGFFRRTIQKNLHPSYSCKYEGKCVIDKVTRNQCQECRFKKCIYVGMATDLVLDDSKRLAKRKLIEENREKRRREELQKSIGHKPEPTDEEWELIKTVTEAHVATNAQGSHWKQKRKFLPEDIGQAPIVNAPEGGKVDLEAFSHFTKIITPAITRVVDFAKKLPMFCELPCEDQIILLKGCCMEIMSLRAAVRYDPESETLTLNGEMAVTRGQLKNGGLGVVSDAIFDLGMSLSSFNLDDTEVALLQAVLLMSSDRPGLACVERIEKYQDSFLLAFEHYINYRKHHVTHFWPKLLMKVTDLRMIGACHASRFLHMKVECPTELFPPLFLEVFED
Sequence of human Thyroid hormone Receptor alpha (TRa), THRA (gene 7067) (P10827 whole entry, looked up, the tested form may be a part): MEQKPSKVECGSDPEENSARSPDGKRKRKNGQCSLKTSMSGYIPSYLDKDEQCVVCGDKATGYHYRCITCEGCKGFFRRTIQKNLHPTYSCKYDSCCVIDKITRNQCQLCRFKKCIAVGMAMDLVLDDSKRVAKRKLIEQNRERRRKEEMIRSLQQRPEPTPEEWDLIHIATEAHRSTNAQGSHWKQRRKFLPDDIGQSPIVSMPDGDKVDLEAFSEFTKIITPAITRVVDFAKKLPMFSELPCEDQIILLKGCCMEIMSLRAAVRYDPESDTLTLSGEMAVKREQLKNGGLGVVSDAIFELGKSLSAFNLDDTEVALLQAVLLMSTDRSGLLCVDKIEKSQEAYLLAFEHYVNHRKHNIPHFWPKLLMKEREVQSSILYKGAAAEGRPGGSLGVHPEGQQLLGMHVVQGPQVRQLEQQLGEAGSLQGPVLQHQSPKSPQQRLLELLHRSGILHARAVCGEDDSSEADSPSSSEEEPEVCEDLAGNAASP

c1ccc2c(c1)-c1cccc3cccc-2c13
inactive: [1] | [2] | [3] | [4]

O=[N+]([O-])c1ccc(Oc2ccc(Cl)cc2Cl)cc1
inactive: [1] | [2] | [3]

CCCCCOC(=O)c1ccccc1C(=O)OCCCCC
not listed: [1] | [4] | [10]
inactive: all other assays above

Oc1ccc2ccc3cccc4ccc1c2c34
inactive: [1]
active: [2] 8.33 µM and 5.18 µM | [3] 1.64 µM and 1.79 µM

Clc1ccc(C(c2ccc(Cl)cc2)C(Cl)Cl)cc1
inactive: [6] | [1] | [4]
active: [9] 100000 nM | [2] 11.6 µM

CCCCOC(=O)c1ccccc1C(=O)OCc1ccccc1
active: [2] 61.1 µM
not listed: [5] | [7] | [10]
inactive: all other assays above

CCC[CH2][Sn]([Cl])([CH2]CCC)[CH2]CCC
active: [5] 86.5 nM | [6] 228 nM | [7] 159 nM | [8] 84 nM | [9] 1540 nM
inactive: [10] | [1]

CCC(C)c1ccc(O)cc1 (stereo unspecified)
active: [2] 6.55 µM and 1.91 µM | [3] 5.47 µM and 2.25 µM
inactive: [1] | [4]

CCCCC(CC)COC(=O)c1ccc(C(=O)OCC(CC)CCCC)c(C(=O)OCC(CC)CCCC)c1 (stereo unspecified)
inactive: [4]
active: [2] 100 µM and 11.9 µM

CC(C)(C)C(O)(CCc1ccc(Cl)cc1)Cn1cncn1 (stereo unspecified)
inactive: [1] | [2] | [4]

C[C@]12C=CC3=C4CCC(=O)C=C4CC[C@H]3[C@@H]1CC[C@@H]2O
inactive: [10] | [8] | [9] | [1] | [2] | [3]

Clc1ccc(C(c2ccc(Cl)cc2)C(Cl)(Cl)Cl)cc1
inactive: [10] | [8] | [9] | [1] | [3]
